From PubChem BioAssay (NCI)
Compounds without any hit were thinned out: in the full panel of roughly 83,000, 20% have a hit.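 Treatment: one concentration, 48 hours, 96-well format. Scoring: percent growth, with anything below 10 considered active.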 The source made the active and inactive calls.

Assays:
Assay in all cases: NCI-60 one-dose screen, 48 h (100 = growth as untreated, 0 = no growth, -100 = all killed)
Details in all cases: 10 µM
[1] = tested on: SR leukemia
[2] = tested on: RPMI-8226 leukemia
[3] = tested on: OVCAR-8 ovarian
[4] = tested on: OVCAR-5 ovarian
[5] = tested on: OVCAR-4 ovarian
[6] = tested on: SK-OV-3 ovarian
[7] = tested on: IGROV1 ovarian
[8] = tested on: OVCAR-3 ovarian
[9] = tested on: HS 578T breast
[10] = tested on: NCI/ADR-RES ovarian
[11] = tested on: T-47D breast
[12] = tested on: BT-549 breast
[13] = tested on: MDA-MB-435 melanoma
[14] = tested on: SW-620 colon
[15] = tested on: MCF7 breast
[16] = tested on: HCT-116 colon
[17] = tested on: HCC-2998 colon

Measured: growth

CC(CNC(Cc1ccccc1)c1ccccc1)NC(Cc1ccccc1)c1ccccc1 (configuration not stated)
active: [1] -19.7% | [2] -34.6% | [15] 8.12%
inactive: [3] 49.5% | [4] 46.3% | [5] 31.7% | [6] 81.7% | [7] 39% | [8] 47.3% | [9] 75.2% | [10] 50% | [11] 14.6% | [12] 60.9% | [13] 63.4% | [14] 26.4% | [16] 13.2% | [17] 20.1%

O=C(c1ccccc1)C(Nc1ccccc1)c1ccccc1 (configuration not stated)
inactive: [1] 96.2% | [2] 84.8% | [3] 87% | [4] 93.3% | [5] 92.3% | [6] 96.9% | [7] 75.9% | [8] 97.1% | [9] 95.1% | [10] 93.1% | [11] 76.5% | [12] 94.4% | [13] 102% | [14] 97.6% | [15] 101% | [16] 87.1% | [17] 101%

CCOC(=O)c1c(C)n(-c2ccc(Cl)cc2)c2ccc(OC(=O)/C=C/c3ccccc3)cc12
active: [13] 9.43%
inactive: [1] 26.7% | [2] 67.6% | [3] 88.8% | [4] 108% | [5] 81.6% | [6] 93.9% | [7] 88.3% | [8] 77.7% | [9] 82.6% | [10] 61.7% | [11] 82.7% | [12] 82.2% | [14] 67% | [15] 59.6% | [16] 90.6% | [17] 102%

COc1ccc(-c2cc(/C=C3\C(=O)Nc4cc(Cl)ccc43)[nH]n2)cc1OC
inactive: [1] 21.9% | [2] 79.8% | [3] 104% | [4] 95.7% | [5] 85.6% | [6] 78.2% | [7] 50.7% | [8] 53% | [9] 60.5% | [10] 62.5% | [11] 96.5% | [12] 80.1% | [14] 47.1% | [15] 32.2% | [16] 50.9% | [17] 98.8%
active: [13] 7.28%

N=C(N)c1ccc(-c2ccc(-c3ccccc3)s2)s1
active: [1] -40% | [2] -44.3% | [3] -39.9% | [4] -23.7% | [5] -70.2% | [6] -50.1% | [7] -31.1% | [8] -41.3% | [9] -21% | [10] -35.2% | [11] -66.9% | [13] -83.3% | [14] -71.1% | [15] -71.5% | [16] -62% | [17] -80.8%
inactive: [12] 88.9%

Nc1ncc(-c2ccc(C(F)(F)F)cc2)c(NC2CCCCCC2)n1
inactive: [1] 60.3% | [3] 19.4% | [4] 53% | [5] 20% | [6] 76.1% | [7] 58.6% | [8] 14.5% | [9] 38.4% | [10] 56.9% | [11] 20.5% | [12] 48.3% | [13] 37.1% | [14] 37.4% | [15] 25% | [16] 26.3% | [17] 35.1%
active: [2] -8.42%

COc1cc(N=C2C(=O)N(Cc3ccccc3)c3ccccc32)cc(OC)c1OC
inactive: [1] 74.5% | [2] 38.4% | [3] 96.6% | [4] 95% | [5] 98.8% | [6] 101% | [7] 86% | [8] 84.4% | [9] 82.9% | [10] 94.6% | [11] 83.9% | [12] 106% | [13] 98.5% | [14] 103% | [15] 93.8% | [16] 99.8%

COc1ccc(Nc2ccnc(N3CCN(c4ccnc5cc(Cl)ccc45)CC3)n2)cc1
inactive: [5] 10.7% | [6] 12.7% | [8] 15.8% | [9] 10.4% | [17] 15.8%
active: [1] 1.29% | [2] -23.1% | [3] 0.239% | [4] 9.98% | [7] -0.0353% | [10] -2.96% | [11] -7.73% | [12] -11.5% | [13] -4.38% | [14] 7.57% | [15] 2.5% | [16] 0.434%

Cc1cc(/C=C2\SC(=Nc3ccccc3)N(C3CCCC3)C2=O)c(C)n1-c1ccc(Cl)cc1
active: [1] -36.8% | [2] -43.3% | [3] -38% | [4] -24.9% | [5] -35.3% | [6] -90.5% | [7] -48.6% | [8] -85.1% | [9] -12.8% | [10] 0.0476% | [11] -49.3% | [12] -57.6% | [13] -82.4% | [14] -61.6% | [15] -56.5% | [16] -50.5% | [17] -83.8%
